# Several values for one entry are separate records, joined by “and”; a condition that tells them apart may be missing. Equal values may be shown once. Records with an inconclusive call do not appear. Where a call stands in place of a potency, no number is given. Where a structure was tested more than once in an assay, its records may differ in their call. Activity calls are given as the source filed them. Unless noted, calls come from the whole dose curve; as a rule, active = well fitted curve in the direction sought with a large enough effect in the repeat runs; inconclusive = weak or mixed curves; inactive = no such curve, though single readings can be large; an effect the other way counts as inactive or inconclusive.
# How the values were obtained:
# [1] = qHTS assay for small molecules that induce genotoxicity in human embryonic kidney cells expressing luciferase-tagged ATAD5 (AID 651632); note: nearly all actives have a fitted effect of over 15% in size
# Procedure, shortened: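 HEK293T cells carrying a luciferase reporter tagged to ATAD5 were exposed to compound or DMSO vehicle for 16 hr at 37C, 5% CO2. Amplite was added, and after 30 min at room temperature luciferase activity was read as a marker of ATAD5 induction.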
# [2] = qHTS assay for small molecule agonists of the p53 signaling pathway - cell viability (AID 651633; calls by dose curve; note: nearly all actives have a fitted effect of over 30% in size; note: potency is the fitted concentration of half-maximal effect)
# Procedure, shortened: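 p53RE-bla cells were treated with compound for 16 hours at 37 C. Cytotoxicity was then measured as CellTiter-Glo luminescence after 30 min at room temperature.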
# [3] = qHTS assay for small molecules that induce genotoxicity in human embryonic kidney cells expressing luciferase-tagged ATAD5 - cell viability (AID 651634; calls by dose curve; note: nearly all actives have a fitted effect of over 25% in size; note: potency is the fitted concentration of half-maximal effect)
# Procedure, shortened: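 HEK293T cells expressing luciferase-tagged ATAD5 were exposed to compound or DMSO for 15.5 hr at 37C, 5% CO2. Viability was then read as live-cell protease activity by CellTiter-Fluor fluorescence after 30 min at 37C.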
# [4] = qHTS assay for small molecule disruptors of the mitochondrial membrane potential - cell viability (AID 720634; calls by dose curve; note: nearly all actives have a fitted effect of over 20% in size; note: potency is the fitted concentration of half-maximal effect)
# Procedure, shortened: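 HepG2 cells seeded overnight at 37 C, then exposed to compound or DMSO for 1 hr at 37 C, 5% CO2. m-MPI dye added, then CellTiter-Glo for 30 min at room temperature; viability read as ATP luminescence.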
# [5] = qHTS assay for small molecule disruptors of the mitochondrial membrane potential (AID 720635); note: potency is the fitted concentration of half-maximal effect
# Procedure, shortened: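 HepG2 cells exposed to compound 1 hr at 37C, then Mito-MPS dye 30 min. Ratio read of aggregate (540/590 nm) versus monomer (490/535 nm) fluorescence.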
# [6] = qHTS assay to test for compound auto fluorescence at 590 nm (red) in HepG2 cells (AID 720674)
# Procedure, shortened: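 Seeding: 2,000 HepG2 cells/well, MEM/10% FBS, overnight 37 C. Dosing: compound vs DMSO. Incubation: 1 hr, 37 C, 5% CO2. Read: fluorescence 540 ex/590 em, Rose Bengal sodium as red reference.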
# [7] = qHTS assay to test for compound auto fluorescence at 535 nm (green) in HepG2 cells (AID 720675)
# [8] = qHTS assay to test for compound auto fluorescence at 460 nm (blue) in HEK293 cells (AID 720678); note: potency is the fitted concentration of half-maximal effect
# Procedure, shortened: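 Blue read-out at excitation 405 nm and emission 460 nm follows overnight compound exposure of HEK293 cells at 37C in 5% CO2. Activity is given as auto fluorescence equivalency to triamterene.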
# [9] = qHTS assay to test for compound auto fluorescence at 590 nm (red) in HEK293 cells (AID 720679)
# Procedure, shortened: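 Red channel, Ex/Em 540/590nm; signal expressed as equivalency to Rose Bengal sodium. HEK293, 2,000 cells/well, 10% dialyzed FBS; 23 nL compound pinned after 4-5 hr attachment; overnight 37C/5% CO2 before reading.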
# [10] = qHTS assay to test for compound auto fluorescence at 535 nm (green) in HEK293 cells (AID 720680)
# [11] = qHTS assay to test for compound auto fluorescence at 460 nm (blue) in HEK293 cell free culture (AID 720681); note: potency is the fitted concentration of half-maximal effect
# Procedure, shortened: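 Compounds were added to cell-free DMEM with 10% FBS and fluorescence read directly. The blue channel used 405 nm excitation and 460 nm emission, with triamterene as the reference fluorophore.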
# [12] = qHTS assay to test for compound auto fluorescence at 535 nm (green) in HEK293 cell free culture (AID 720682)
# Procedure, shortened: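 Measurement is a direct plate read of green fluorescence (485 nm in, 535 nm out) after compound addition to serum-supplemented DMEM lacking cells, with fluorescein used to express intensities.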
# [13] = qHTS assay to test for compound auto fluorescence at 590 nm (red) in HEK293 cell free culture (AID 720683)
# Procedure, shortened: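 Cell-free wells of DMEM with 10% FBS received compound, and intrinsic fluorescence was read at excitation/emission 540/590 nm. Values expressed as equivalence to Rose Bengal sodium.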
# [14] = qHTS assay to test for compound auto fluorescence at 590 nm (red) in HepG2 cell free culture (AID 720684)
# Procedure, shortened: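 Compounds are added to culture medium (MEM, 10% FBS) lacking cells, then fluorescence is read at excitation 540 nm, emission 590 nm, with Rose Bengal sodium as the equivalency standard.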
# [15] = qHTS assay to test for compound auto fluorescence at 460 nm (blue) in HepG2 cell free culture (AID 720685); note: potency is the fitted concentration of half-maximal effect
# Procedure, shortened: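 Compound (23 nL) or DMSO pinned into cell-free MEM with 10% FBS; blue fluorescence read at 405/460 nm excitation/emission, expressed as auto-fluorescence equivalency to triamterene.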
# [16] = qHTS assay to test for compound auto fluorescence at 535 nm (green) in HepG2 cell free culture (AID 720686)
# [17] = qHTS assay to test for compound auto fluorescence at 460 nm (blue) in HepG2 cells (AID 720687); note: potency is the fitted concentration of half-maximal effect
# Procedure, shortened: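 HepG2 cells in MEM with 10% FBS, attached overnight at 37 C, were exposed to compound or DMSO for 1 hr at 37 C, 5% CO2. Blue fluorescence was read at 405/460 nm, with triamterene as reference fluorophore.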
# [18] = molecular target: Glucocorticoid receptor (Homo sapiens) (UniProt P04150); experiment: qHTS assay to identify small molecule antagonists of the glucocorticoid receptor (GR) signaling pathway (AID 720692; active = well fitted inhibition curve with a large enough effect in the signal ratio in the repeat runs, not every such curve was filed as active; the % refers to the signal ratio; note: potency is the fitted concentration of half-maximal effect)
# Glucocorticoid receptor (Homo sapiens), sequence (P04150 whole entry, looked up): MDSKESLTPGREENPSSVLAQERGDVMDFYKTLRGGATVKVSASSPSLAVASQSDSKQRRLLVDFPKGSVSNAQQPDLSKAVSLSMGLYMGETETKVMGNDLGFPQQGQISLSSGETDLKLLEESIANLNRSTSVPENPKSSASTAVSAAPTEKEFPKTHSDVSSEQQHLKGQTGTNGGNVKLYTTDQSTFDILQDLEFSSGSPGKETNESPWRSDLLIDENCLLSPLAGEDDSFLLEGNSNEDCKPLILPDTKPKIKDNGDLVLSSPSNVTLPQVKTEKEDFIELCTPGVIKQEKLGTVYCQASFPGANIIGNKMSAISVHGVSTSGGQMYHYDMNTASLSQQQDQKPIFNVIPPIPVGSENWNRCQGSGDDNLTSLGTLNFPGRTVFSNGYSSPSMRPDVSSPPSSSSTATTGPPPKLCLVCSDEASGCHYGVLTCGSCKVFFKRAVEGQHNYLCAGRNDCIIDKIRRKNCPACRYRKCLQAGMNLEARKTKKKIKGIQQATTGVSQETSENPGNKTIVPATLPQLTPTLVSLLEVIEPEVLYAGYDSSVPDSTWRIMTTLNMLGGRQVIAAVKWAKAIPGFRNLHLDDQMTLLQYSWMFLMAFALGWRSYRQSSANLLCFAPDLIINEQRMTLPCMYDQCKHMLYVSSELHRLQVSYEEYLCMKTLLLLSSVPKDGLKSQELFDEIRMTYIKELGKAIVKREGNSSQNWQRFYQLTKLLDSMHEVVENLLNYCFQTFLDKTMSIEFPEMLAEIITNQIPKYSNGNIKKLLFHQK
# Procedure, shortened: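 GR-bla HeLa cells (beta-lactamase reporter under glucocorticoid response element) were pre-plated 4 h at 37 C, treated with compounds plus 5 nM dexamethasone (final) for 18 h, then read by LiveBLAzer B/G FRET fluorescence after 2 h.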
# [19] = molecular target: Glucocorticoid receptor (Homo sapiens) (UniProt P04150); experiment: qHTS assay to identify small molecule agonists of the glucocorticoid receptor (GR) signaling pathway (AID 720691; active = well fitted activation curve with a large enough effect in the signal ratio in the repeat runs, not every such curve was filed as active; the % refers to the signal ratio; note: potency is the fitted concentration of half-maximal effect); conditions: GR-bla HeLa, beta-lactamase reporter ratio, 18 h; activation: at 62.4 µM (top of the series)
# Procedure, shortened: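 GR-bla HeLa cells (beta-lactamase reporter under glucocorticoid response element) were plated 4 h at 37 C/5% CO2, given compounds in DMSO, and incubated 18 h at 37 C. LiveBLAzer B/G FRET substrate was added for 2 h at room temperature, then fluorescence intensity read.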
# Tags give direction and shape of the fitted curve or compound fluorescence and quenching.
Structure (SMILES),Potency [1],Potency [2],Potency [3],Potency [4],Potency [5],outcome [6],Potency [7],Potency [8],outcome [9],outcome [10],Potency [11],outcome [12],outcome [13],outcome [14],Potency [15],Potency [16],Potency [17],Potency [18],Potency [19]
CCCCCCCCCCCCN1CCCC1=O,inactive,61.1 µM (active),inactive,inactive,68.6 µM (active),inactive,inactive,inactive,inactive,inactive,inactive,inactive,inactive,inactive,inactive,inactive,inactive,–,–
c1ccc2occc2c1,inactive,inactive,inactive,inactive,–,inactive,inactive,inactive,inactive,inactive,inactive,inactive,inactive,inactive,inactive,inactive,inactive,–,–
c1ccc2cc3c4ccccc4c4ccccc4c3cc2c1,inactive,inactive,inactive,–,–,inactive,inactive,inactive,inactive,inactive,inactive,inactive,inactive,inactive,inactive,inactive,–,–,–
O=C(CCCCCCCCc1cccnc1)N1CCC(C=C(c2ccccc2)c2ccccc2)CC1,inactive,24.3 µM (active),61.1 µM (active),19.3 µM (active),24.3 µM (active),inactive,inactive,inactive,inactive,inactive,inactive,inactive,inactive,inactive,inactive,inactive,–,21.9 µM (active),–
O=[N+]([O-])c1ccc(O)c2ncccc12,inactive,26.6 µM (active),21.1 µM (active),inactive,6.68 µM (active),inactive,inactive,inactive,inactive,inactive,inactive,inactive,inactive,inactive,inactive,inactive,inactive,–,–
CN(C)CCOc1ccc(/C(=C(/CCCl)c2ccccc2)c2ccccc2)cc1,inactive,57.2 µM (active),inactive,inactive,–,inactive,inactive,inactive,inactive,–,inactive,inactive,inactive,inactive,inactive,inactive,inactive,–,–
CC(C)(C)c1ccc2c(S(=O)(=O)O)c(C(C)(C)C)ccc2c1,inactive,inactive,inactive,inactive,–,inactive,inactive,–,inactive,inactive,inactive,inactive,inactive,inactive,inactive,inactive,inactive,inactive,inactive
CCCCCCCC[N+](C)(C)CCCCCCCC,inactive,inactive,inactive,inactive,21.1 µM (active) and 23.7 µM (active),inactive,inactive,inactive,inactive,inactive,inactive,inactive,–,inactive,–,inactive,inactive,–,inactive
C[C@@H]1C(=O)NC2=Nc3cccc(Cl)c3CN21,inactive,inactive,inactive,inactive,–,inactive,inactive,inactive,inactive,–,inactive,inactive,inactive,inactive,–,inactive,–,–,inactive
CCOc1ccc([N+](=O)[O-])cc1,inactive,62 µM (active),–,55.3 µM (active),3.91 µM (active),inactive,inactive,inactive,inactive,–,inactive,inactive,inactive,inactive,inactive,inactive,inactive,–,–
C/C(=C(/CCO)SSCC1CCCO1)N(C=O)Cc1cnc(C)nc1N (stereo not drawn),inactive,inactive,inactive,inactive,inactive,inactive,inactive,inactive,inactive,inactive,inactive,inactive,inactive,inactive,inactive,inactive,inactive,inactive,inactive and 21.3 µM (active)
CCC(NC(C)C)C(O)c1ccc(O)c(O)c1 (stereo not drawn),inactive,inactive,inactive,inactive,–,inactive,inactive,inactive,inactive,inactive,inactive,inactive,inactive,inactive,inactive,inactive,inactive,–,–
CC[C@H](C)C(=O)O[C@H]1CCC=C2C=C[C@H](C)[C@H](CC[C@@H]3C[C@@H](O)CC(=O)O3)[C@H]21,inactive,inactive,inactive,inactive,–,inactive,inactive,inactive,inactive,inactive,inactive,inactive,inactive,inactive,inactive,inactive,inactive,–,–
CCN(CC)CCn1c(=O)c(Cc2ccc(OC)cc2)nc2ccccc21,inactive,inactive,inactive,inactive,inactive,inactive,inactive,–,inactive,inactive,inactive,inactive,inactive,inactive,–,inactive,inactive,inactive,inactive
CO[C@H]1C[C@@H]2CC[C@@H](C)[C@@](O)(O2)C(=O)C(=O)N2CCCC[C@H]2C(=O)O[C@H]([C@H](C)C[C@@H]2CC[C@@H](O)[C@H](OC)C2)CC(=O)[C@H](C)C=C(C)[C@@H](O)[C@@H](OC)C(=O)[C@H](C)C[C@H](C)/C=C/C=CC=C1C,inactive,21.1 µM (active) and 23.7 µM (active),29.8 µM (active) and 26.6 µM (active),inactive,17.6 µM (active) and 19.7 µM (active),inactive,inactive,inactive,inactive,–,inactive,inactive,inactive,inactive,inactive,inactive,inactive,–,–
C[C@H]1O[C@@H](O[C@H]2CC[C@@]3(C)[C@H](CC[C@@H]4[C@@H]3C[C@@H](O)[C@]3(C)[C@@H](C5=CC(=O)OC5)CC[C@]43O)C2)C[C@H](O)[C@@H]1O[C@H]1C[C@H](O)[C@H](O[C@H]2C[C@H](O)[C@H](O[C@@H]3O[C@H](CO)[C@@H](O)[C@H](O)[C@H]3O)[C@@H](C)O2)[C@@H](C)O1,inactive,0.168 µM (active),0.531 µM (active),inactive,1.68 µM (active),inactive,inactive,inactive,inactive,inactive,inactive,inactive,inactive,inactive,inactive,inactive,inactive,–,inactive
Cc1cc(N)c2ccccc2[n+]1CCCCCCCCCC[n+]1c(C)cc(N)c2ccccc21,inactive,inactive,inactive,inactive,inactive,inactive,inactive,–,inactive,inactive,inactive,inactive,inactive,inactive,inactive,inactive,–,–,inactive
COc1c(Br)cc(Br)c(C)c1Br,inactive,inactive,inactive,inactive,–,inactive,inactive,–,inactive,inactive,inactive,inactive,inactive,inactive,inactive,inactive,inactive,–,inactive
O=C1c2ccccc2-c2n[nH]c3cccc1c23,inactive,inactive,inactive,inactive,0.784 µM (active),inactive,–,12.6 µM [fluorescent] (active),inactive,inactive,14.1 µM (active),inactive,–,inactive,12.6 µM [fluorescent] (active),inactive,14.1 µM [fluorescent] (active),–,–
Nc1ccc(N)c([N+](=O)[O-])c1,–,–,–,–,1.09 µM (active),inactive,inactive,inactive,inactive,inactive,inactive,inactive,–,inactive,–,inactive,inactive,–,–
NCc1cccc(C2CCN(C(=O)c3ccc(C#Cc4ccccc4F)o3)CC2)c1,inactive,61.1 µM (active),–,inactive,–,inactive,inactive,inactive,inactive,inactive,inactive,inactive,inactive,inactive,inactive,inactive,inactive,–,–
CC(O)(c1ccc(Cl)cc1)c1ccc(Cl)cc1,inactive,–,inactive,–,27.3 µM (active),inactive,inactive,–,inactive,inactive,inactive,inactive,inactive,inactive,inactive,inactive,inactive,–,inactive
CCC(C)(C)c1ccc(CC(C)CN2C[C@@H](C)O[C@@H](C)C2)cc1 (stereo partly drawn),–,26.6 µM (active),–,inactive,23.7 µM (active),inactive,inactive,inactive,inactive,inactive,inactive,inactive,–,inactive,inactive,inactive,inactive,–,–
COc1cc2c(cc1OC)[C@@H](Cc1cc(OC)c(OC)c(OC)c1)[N+](C)(CCCOC(=O)CC/C=C/CCC(=O)OCCC[N+]1(C)CCc3cc(OC)c(OC)cc3[C@H]1Cc1cc(OC)c(OC)c(OC)c1)CC2 (stereo partly drawn),–,inactive,inactive,inactive,inactive,inactive,inactive,inactive,inactive,inactive,inactive,inactive,inactive,inactive,inactive,inactive,inactive,–,–
CC1=C(/C=C/C(C)=C/C=C/C(C)=C\C(=O)O)C(C)(C)CCC1,inactive,–,–,inactive,–,inactive,inactive,inactive,inactive,inactive,inactive,inactive,inactive,inactive,inactive,inactive,–,–,–
CCN(CC)CC#CCOC(=O)C(O)(c1ccccc1)C1CCCCC1 (stereo not drawn),–,–,inactive,–,–,inactive,inactive,–,inactive,inactive,inactive,inactive,–,inactive,–,inactive,inactive,inactive,inactive
CON=C1C[C@]2(C[C@@H]3C[C@@H](C/C=C(\C)C[C@@H](C)/C=C/C=C4\CO[C@@H]5[C@H](O)C(C)=C[C@@H](C(=O)O3)[C@]45O)O2)O[C@H](/C(C)=C/C(C)C)[C@H]1C,–,11.9 µM (active) and 8.41 µM (active),11.9 µM (active) and 8.41 µM (active),inactive,13.3 µM (active),inactive,inactive,inactive,inactive,inactive,inactive,inactive,–,inactive,inactive,inactive,inactive,–,–
